Data taken from PubChem BioAssay.
Activity calls are given as the source filed them. Cut-off read from the data, not from the text of the source, unless noted: active = inhibition above about 25%; inactive = the rest.

Legend:
[1] = biological target: Nuclear receptor coactivator 3 (Homo sapiens) (UniProt Q9Y6Q9); test: SRC3 coactivator transcriptional activity inhibitors, confirmation, cell-based, luminescence, quadruplicate (AID 588792;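 active = mean inhibition over 43.08%, the solvent-only control mean plus 3 SD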;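 note: 0% = DMSO treated cells and 100% = gossypol at 36 µM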); conditions: HEK293 GAL4-SRC3 luciferase reporter, at 3.6 µM, active compounds read high
Nuclear receptor coactivator 3 (Homo sapiens), sequence (Q9Y6Q9 whole entry, looked up, the tested form may be a part): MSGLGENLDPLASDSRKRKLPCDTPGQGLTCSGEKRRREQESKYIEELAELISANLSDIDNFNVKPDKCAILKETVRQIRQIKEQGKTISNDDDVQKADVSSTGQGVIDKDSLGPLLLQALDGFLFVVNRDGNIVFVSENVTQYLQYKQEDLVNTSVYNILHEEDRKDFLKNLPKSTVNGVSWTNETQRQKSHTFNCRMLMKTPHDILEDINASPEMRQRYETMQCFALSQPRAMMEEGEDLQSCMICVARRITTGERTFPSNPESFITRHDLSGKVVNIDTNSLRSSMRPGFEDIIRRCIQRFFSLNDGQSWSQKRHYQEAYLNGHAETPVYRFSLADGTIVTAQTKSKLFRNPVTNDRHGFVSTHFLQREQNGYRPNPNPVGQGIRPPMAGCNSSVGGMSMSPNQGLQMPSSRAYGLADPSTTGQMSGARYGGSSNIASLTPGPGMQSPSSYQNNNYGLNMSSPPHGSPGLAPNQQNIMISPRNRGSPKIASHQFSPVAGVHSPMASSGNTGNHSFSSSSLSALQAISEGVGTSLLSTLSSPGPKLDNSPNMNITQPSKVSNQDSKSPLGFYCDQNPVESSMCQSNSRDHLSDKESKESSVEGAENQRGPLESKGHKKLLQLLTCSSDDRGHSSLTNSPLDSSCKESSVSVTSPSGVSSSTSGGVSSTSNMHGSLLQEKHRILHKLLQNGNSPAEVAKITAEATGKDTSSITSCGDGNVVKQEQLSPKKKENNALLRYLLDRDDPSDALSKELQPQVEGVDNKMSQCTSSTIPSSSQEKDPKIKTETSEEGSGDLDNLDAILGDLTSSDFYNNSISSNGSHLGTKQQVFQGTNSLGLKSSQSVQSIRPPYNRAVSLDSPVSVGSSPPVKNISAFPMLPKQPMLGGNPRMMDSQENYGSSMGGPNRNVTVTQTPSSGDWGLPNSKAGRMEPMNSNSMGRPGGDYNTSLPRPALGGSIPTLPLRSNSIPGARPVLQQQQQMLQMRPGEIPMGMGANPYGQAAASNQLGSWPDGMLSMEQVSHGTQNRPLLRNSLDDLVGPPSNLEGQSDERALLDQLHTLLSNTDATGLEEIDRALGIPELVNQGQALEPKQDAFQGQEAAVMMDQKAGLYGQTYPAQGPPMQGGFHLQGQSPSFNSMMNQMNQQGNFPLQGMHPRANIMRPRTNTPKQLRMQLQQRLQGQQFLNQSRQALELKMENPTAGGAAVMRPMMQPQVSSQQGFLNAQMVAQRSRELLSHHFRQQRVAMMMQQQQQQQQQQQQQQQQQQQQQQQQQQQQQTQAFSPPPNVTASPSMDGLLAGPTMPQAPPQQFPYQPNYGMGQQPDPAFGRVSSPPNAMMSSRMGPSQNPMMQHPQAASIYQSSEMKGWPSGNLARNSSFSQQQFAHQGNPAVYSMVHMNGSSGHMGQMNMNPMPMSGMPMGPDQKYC

[2] = system: transactivating tegument protein VP16 (Human herpesvirus 1), Gal4-VP16 luciferase reporter; test: VP16 transactivation inhibitors, counter-screen for SRC3 inhibitor project, cell-based, luminescence, high throughput (AID 588794; in the data active = inhibition above about 30%); conditions: mammalian cells, VP16-driven luciferase reporter luminescence; at 3.6 µM; active compounds read high
[3] = biological target: Nuclear receptor coactivator 1 (Homo sapiens) (UniProt Q15788); test: SRC1 coactivator transcriptional activity inhibitors, confirmation, cell-based, luminescence, quadruplicate (AID 588820;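 active = mean inhibition above 46.68%, the untreated control wells mean plus 3 SD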;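 note: 0% = DMSO wells and 100% = gossypol 36 µM treated wells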); conditions: HEK293 GAL4-SRC1 luciferase reporter, at 3.6 µM, active compounds read high
[4] = VP16 transactivation inhibitors, counter-screen for SRC1 inhibitor project, cell-based, luminescence, high throughput (AID 588824); conditions: cell-based VP16 transactivation luciferase luminescence; at 3.6 µM; active compounds read high
[5] = StAR promoter reporter inhibitors, counter-screen for LRH-1 inverse agonist project, cell-based, luminescence, high throughput (AID 651611; in the data active = inhibition above about 28%); conditions: StAR promoter luciferase reporter counterscreen, at 3.6 µM, active compounds read high
[6] = biological target: Nuclear receptor subfamily 5 group A member 2 (Homo sapiens) (UniProt O00482); test: LRH-1 (NR5A2) inverse agonists, retest, confirmation, cell-based, luminescence (AID 651613; in the data active = inhibition above about 42%;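 note: HEK293T cells co-transfected with LRH-1 and StAR promoter luciferase reporter; 0% = vehicle wells and 100% = parental cells lacking receptor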); conditions: cell-based LRH-1 luciferase reporter, inverse agonism; at 3.6 µM; active compounds read high
Nuclear receptor subfamily 5 group A member 2 (Homo sapiens), sequence (O00482 whole entry, looked up): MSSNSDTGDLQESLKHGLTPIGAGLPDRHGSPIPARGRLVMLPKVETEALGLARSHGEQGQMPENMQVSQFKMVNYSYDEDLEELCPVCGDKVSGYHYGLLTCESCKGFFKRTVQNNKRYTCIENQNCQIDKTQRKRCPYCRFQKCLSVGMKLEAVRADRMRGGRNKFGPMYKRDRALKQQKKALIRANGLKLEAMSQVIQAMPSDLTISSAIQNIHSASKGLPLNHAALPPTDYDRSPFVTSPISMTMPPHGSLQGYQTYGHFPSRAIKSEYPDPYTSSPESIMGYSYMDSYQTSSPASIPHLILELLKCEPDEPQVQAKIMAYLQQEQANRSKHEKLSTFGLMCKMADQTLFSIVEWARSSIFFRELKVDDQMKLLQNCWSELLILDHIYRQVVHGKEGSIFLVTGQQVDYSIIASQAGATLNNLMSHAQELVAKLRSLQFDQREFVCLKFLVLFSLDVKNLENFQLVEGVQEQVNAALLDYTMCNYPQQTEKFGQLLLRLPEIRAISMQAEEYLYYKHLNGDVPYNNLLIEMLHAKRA

[7] = biological target: Steroidogenic factor 1 (Homo sapiens) (UniProt Q13285); test: SF1 (NR5A1) inverse agonists, counter-screen for LRH-1 inverse agonist project, cell-based, luminescence, high throughput (AID 651614; in the data active = inhibition above about 44%;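 note: cells cotransfected with StAR promoter reporter and SF1 expression vector; 0% = vehicle on cells with receptor and 100% = vehicle on cells lacking receptor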); conditions: cell-based SF1 luciferase reporter, at 3.6 µM, active compounds read high
Steroidogenic factor 1 (Homo sapiens), sequence (Q13285 whole entry, looked up, the tested form may be a part): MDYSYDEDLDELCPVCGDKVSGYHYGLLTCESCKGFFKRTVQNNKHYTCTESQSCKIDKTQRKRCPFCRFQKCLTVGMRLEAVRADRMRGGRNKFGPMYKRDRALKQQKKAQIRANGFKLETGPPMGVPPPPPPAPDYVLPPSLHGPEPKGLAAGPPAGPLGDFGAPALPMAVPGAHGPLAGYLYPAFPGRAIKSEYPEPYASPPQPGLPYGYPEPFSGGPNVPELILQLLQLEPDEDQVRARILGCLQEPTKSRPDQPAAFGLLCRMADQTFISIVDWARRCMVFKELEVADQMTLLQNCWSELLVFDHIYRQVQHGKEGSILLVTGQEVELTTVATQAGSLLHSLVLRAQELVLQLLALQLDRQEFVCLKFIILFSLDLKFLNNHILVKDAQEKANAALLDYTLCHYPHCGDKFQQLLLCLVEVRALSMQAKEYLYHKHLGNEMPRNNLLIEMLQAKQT

[8] = VP16 transactivation reporter inhibitors, counter-screen for LRH-1 inverse agonist project, cell-based, luminescence, high throughput (AID 651615; in the data active = inhibition above about 33%); conditions: Gal4-VP16 luciferase reporter cells, at 3.6 µM, active compounds read high
[9] = system: transactivating tegument protein VP16 (Human herpesvirus 1); test: VP16 transactivation reporter inhibitors, counter-screen for SRC2 inhibitor project, cell-based, luminescence, single concentration (AID 652007; in the data active = inhibition above about 36%); conditions: cell-based VP16 transactivation luciferase reporter, at 8.9 µM, active compounds read high
[10] = biological target: Nuclear receptor coactivator 2 (Homo sapiens) (UniProt Q15596); test: SRC2 coactivator transcriptional activity inhibitors, confirmation, cell-based, luminescence, HEK293, triplicate (AID 652008;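 active = mean inhibition above 46.5%, the solvent-only control mean plus 3 SD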;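 note: 0% = DMSO-treated cells and 100% = Gossypol at 36 µM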); conditions: HEK293 GAL4-SRC2 luciferase reporter, at 8.9 µM, active compounds read high
Nuclear receptor coactivator 2 (Homo sapiens), sequence (Q15596 whole entry, looked up, the tested form may be a part): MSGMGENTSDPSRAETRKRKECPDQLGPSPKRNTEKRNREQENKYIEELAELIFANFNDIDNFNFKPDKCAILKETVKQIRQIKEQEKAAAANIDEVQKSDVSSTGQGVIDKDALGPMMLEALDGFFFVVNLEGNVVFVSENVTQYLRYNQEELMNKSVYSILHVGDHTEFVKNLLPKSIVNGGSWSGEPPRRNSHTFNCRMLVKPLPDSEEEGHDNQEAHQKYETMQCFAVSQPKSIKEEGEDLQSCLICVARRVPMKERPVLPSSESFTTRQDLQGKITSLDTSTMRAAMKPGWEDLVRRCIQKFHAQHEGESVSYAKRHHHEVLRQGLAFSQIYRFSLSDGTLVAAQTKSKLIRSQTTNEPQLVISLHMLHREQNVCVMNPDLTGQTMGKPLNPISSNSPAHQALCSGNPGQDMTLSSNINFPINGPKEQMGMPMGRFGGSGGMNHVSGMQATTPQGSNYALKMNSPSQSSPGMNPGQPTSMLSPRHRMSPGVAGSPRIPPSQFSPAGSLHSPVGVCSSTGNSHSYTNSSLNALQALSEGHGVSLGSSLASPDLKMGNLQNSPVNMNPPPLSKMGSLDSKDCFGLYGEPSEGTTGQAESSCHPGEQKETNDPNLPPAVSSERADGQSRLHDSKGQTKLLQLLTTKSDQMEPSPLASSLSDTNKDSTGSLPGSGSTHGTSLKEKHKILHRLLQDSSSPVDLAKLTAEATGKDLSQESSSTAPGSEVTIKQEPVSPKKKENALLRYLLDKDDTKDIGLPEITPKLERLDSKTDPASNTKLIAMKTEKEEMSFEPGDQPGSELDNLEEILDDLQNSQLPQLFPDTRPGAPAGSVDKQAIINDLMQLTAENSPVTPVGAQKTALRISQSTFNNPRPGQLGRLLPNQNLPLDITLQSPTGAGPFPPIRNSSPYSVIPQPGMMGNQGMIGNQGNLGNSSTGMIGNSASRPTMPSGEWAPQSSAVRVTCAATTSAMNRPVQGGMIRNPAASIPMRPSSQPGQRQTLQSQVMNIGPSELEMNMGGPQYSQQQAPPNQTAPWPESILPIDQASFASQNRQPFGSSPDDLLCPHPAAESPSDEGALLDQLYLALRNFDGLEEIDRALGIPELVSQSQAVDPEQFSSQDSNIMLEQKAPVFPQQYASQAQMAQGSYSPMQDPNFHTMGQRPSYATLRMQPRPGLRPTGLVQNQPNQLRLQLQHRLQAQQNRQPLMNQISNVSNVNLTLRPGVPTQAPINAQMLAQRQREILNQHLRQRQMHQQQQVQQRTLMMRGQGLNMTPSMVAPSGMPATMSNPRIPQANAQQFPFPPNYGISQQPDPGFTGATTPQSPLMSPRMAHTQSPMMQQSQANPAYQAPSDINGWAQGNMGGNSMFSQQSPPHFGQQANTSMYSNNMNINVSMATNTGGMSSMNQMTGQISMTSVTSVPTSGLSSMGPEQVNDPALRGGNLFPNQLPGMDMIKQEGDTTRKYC

Measured: inhibition

Cc1ccc(NC(=O)c2cc(C)n(-c3ccccc3)c2C)cc1
inactive: [2] 23.7% | [3] 1.09% | [4] -11.4% | [6] -63.5% | [7] 20.4% | [8] -42.7%
active: [1] 43.4% | [5] 45.2% | [9] 61.3% | [10] 69.8%

O=C(NN=Cc1c(O)ccc2ccccc12)c1ccncc1
active: [1] 77% | [2] 70.6% | [3] 65.6% | [4] 65.3% | [5] 87.4% | [6] 104% | [7] 89.8% | [8] 77.4%
inactive: [9] -16.9% | [10] 38%

COc1cc(SC)ccc1C(=O)Nc1nc2ccccc2[nH]1
active: [1] 92.1% | [2] 90% | [3] 85.9% | [4] 89.4% | [5] 95.1% | [6] 103% | [7] 96.5% | [8] 92.6% | [9] 96.4% | [10] 99.5%

CCn1c(C)cc(C(=O)CN2C(=O)c3ccccc3S2(=O)=O)c1C
active: [2] 31.5% | [5] 33.4% | [9] 46.9% | [10] 59.8%
inactive: [1] 30.1% | [3] -18.2% | [4] 25% | [6] -16.2% | [7] 28.1% | [8] 11%

C=C1C(=O)OC2CC1C(OC(C)=O)CC(C)=CCCC(C)=CCCC2(C)O (stereo not given)
inactive: [1] 0.28% | [3] 23.6% | [6] 25.2% | [7] 25% | [9] 26.4% | [10] 38.7%
active: [2] 39.9% | [4] 34.9% | [5] 39.1% | [8] 56%

O=C(CSc1nnc(-c2cccnc2)s1)Nc1ccnc2ccccc12
inactive: [1] 32.3% | [3] -3.87% | [5] 21% | [9] 23.7% | [10] 35%
active: [2] 46.7% | [4] 51.2% | [6] 57% | [7] 56.1% | [8] 55.6%

O=C(O)C1CCCCC1C(=O)Nc1ccc2c(c1)OCCO2 (stereo not given)
inactive: [1] -6.32% | [2] -0.43% | [3] -18.1% | [4] -13.8% | [5] -0.9% | [6] -1.32% | [7] -1.69% | [8] 0% | [9] -11.1% | [10] 26.9%

CN=c1scc(-c2cccs2)n1/N=C/c1ccccc1O
active: [1] 91.6% | [2] 89.5% | [3] 80% | [4] 81.4% | [5] 90.6% | [6] 90.4% | [7] 91.2% | [8] 89.6% | [9] 96.8% | [10] 97.8%

CC(C)(C)c1ccc(C(=O)O/N=C(\N)c2ccccn2)cc1
active: [1] 85.4% | [2] 77.2% | [3] 64.9% | [4] 67.5% | [5] 61.1% | [6] 45.8% | [7] 58.5% | [8] 62.5% | [9] 83.1% | [10] 94.4%

O=c1ccc2ccccc2c2ccccc12
active: [1] 73.2% | [2] 70.8% | [3] 58.7% | [4] 70% | [5] 76.7% | [6] 93.6% | [7] 90.3% | [8] 88.1% | [9] 68.3% | [10] 84.5%

CC[C@@]1(O)C(=O)OCc2c1cc1n(c2=O)Cc2cc3c(N)cccc3nc2-1
inactive: [9] 30.5%
active: [1] 91.8% | [2] 77.3% | [3] 58.2% | [4] 74.7% | [5] 84.6% | [6] 104% | [7] 92% | [8] 77.2% | [10] 51.9%

COC(=O)c1ccccc1-c1c2ccc(=N)cc-2oc2cc(N)ccc12
active: [2] 55.2% | [4] 48.3% | [5] 62.2% | [6] 109% | [7] 79.1% | [8] 88%
inactive: [1] 35% | [3] 28.7% | [9] 21.2% | [10] 3.71%

Cc1ccc2oc(/N=C(\N)NC(=O)C(C)(C)C)nc2c1
active: [1] 82.8% | [2] 73.6% | [3] 65.2% | [4] 61.1% | [5] 80.4% | [6] 51.4% | [7] 75.4% | [8] 61.7% | [9] 77.6% | [10] 91.5%

CC(C)c1ccc(-c2nc3ccccc3s2)cc1
active: [1] 80.1% | [2] 73.8% | [3] 56% | [4] 53.8% | [5] 78.9% | [6] 42.9% | [7] 74.5% | [8] 51.7% | [9] 64.7% | [10] 86.8%

CCOc1cccc(/C=N/NC(=S)Nc2ccccc2[N+](=O)[O-])c1O
active: [1] 70.3% | [2] 57.6% | [4] 38.2% | [5] 66.1% | [7] 65.2% | [8] 54% | [9] 39.7% | [10] 73.3%
inactive: [3] 44.9% | [6] 22.9%

Cc1ccc(-c2nc(-c3ccccn3)no2)cc1
inactive: [3] 29% | [6] 11% | [8] 25%
active: [1] 59.3% | [2] 48.7% | [4] 43.9% | [5] 39.1% | [7] 52% | [9] 66.8% | [10] 85.5%

CCC1(O)C(=O)OCc2c1cc1n(c2=O)Cc2cc3cc(O)ccc3nc2-1 (stereo not given)
active: [1] 94.8% | [2] 79.2% | [3] 68.8% | [4] 77.4% | [5] 84.6% | [6] 104% | [7] 91.4% | [8] 83.8%
inactive: [9] 24.9% | [10] 39.5%

COc1ccc2cc3c(N)nn(C(=O)Cc4c[nH]c5ccccc45)c3nc2c1
inactive: [9] 31.8%
active: [1] 82.3% | [2] 66.2% | [3] 69% | [4] 63.9% | [5] 51.1% | [6] 64.7% | [7] 55.5% | [8] 83.3% | [10] 73.2%

Nc1ncnc2c(C3OC(CO)C(O)C3O)scc12 (stereo not given)
active: [1] 90.7% | [2] 95.1% | [3] 78.5% | [4] 94.9% | [5] 89.2% | [6] 107% | [7] 96.5% | [8] 92.9% | [9] 62.8% | [10] 57.2%

N#Cc1c(N)n(C2OC(CO)C(O)C2O)c2ncnc(N)c12 (stereo not given)
active: [1] 96% | [2] 96% | [3] 79.9% | [4] 95.1% | [5] 85.9% | [6] 106% | [7] 95.6% | [8] 96.3% | [9] 62% | [10] 66.3%

Cc1cc(C(=O)COC(=O)c2ccccc2Br)c(C)n1CC1CCCO1 (stereo not given)
active: [1] 77.5% | [2] 71.7% | [3] 60.3% | [4] 51.9% | [5] 57.3% | [7] 51% | [8] 48.6% | [9] 66.2% | [10] 90.6%
inactive: [6] 20.4%
